# Reference: ChEMBL document CHEMBL4513216, “Probing the Open Global Health Chemical Diversity Library for Multistage-Active Starting Points for Next-Generation Antimalarials” (ACS Infect Dis, 2020)
# About 8,600 (12%) of roughly 69,000 compounds showed an effect of 50% or more. The full list was thinned out, with strong results kept by preference.
# Test system: Plasmodium berghei
# Experiment: Screen against P. berghei liver stage (PbLuc), transformed with Luciferase, at 10uM
# Format: functional, HepG2
# Details: tested at 10 uM
row,SMILES,INHIBITION [%]
1,CN(C)c1ccc(NC(=O)C2CN(Cc3ccccc3)CCO2)cn1 (stereo not given),52.6
2,COC(=O)CC(c1cccs1)c1oc(C)cc(=O)c1O (stereo not given),27.5
3,CC(NC(=O)NCCCN1CCCCCC1)c1nncn1C (stereo not given),30.2
4,CCCC(=O)n1ccn(S(=O)(=O)c2ccc(C)cc2)c1=O,5.18
5,CN(C(=O)NCc1nccn1Cc1ccccc1)C1CC1,46.4
6,CC(C)n1cc(S(=O)(=O)N2CCCC(N3CCCCC3)C2)cn1 (stereo not given),2.4
7,Cc1c(CN2CCc3[nH]cnc3C2C2CC2)[nH]c2ccc(F)cc12 (stereo not given),65.7
8,CC(C)n1nccc1NC(=O)CN1CCc2sccc2C1,49.3
9,O=C(CCn1cccn1)NCCOc1cccc(Cl)c1,54.4
10,CC(C)CNC(=O)N1CCC2(CC1)OC(C(N)=O)Cn1ccnc12 (stereo not given),39.4
11,Cc1oncc1C(=O)N1CC[C@@H]2[C@@H]1CC(=O)N2Cc1cccnc1,8.66
12,CNC(=O)CCN(C)c1nc(-c2ccncc2)nc2c1CCNC2,35.8
13,CCCc1nc(C(=O)N2CCn3nc(C(=O)OC)cc3C2)cs1,9.16
14,Cc1nc(C2CCCN2Cc2cc(=O)n(C)c(=O)n2C)no1 (stereo not given),15.3
15,CC(C)SCc1cccc(NC(=O)NCCc2nnc[nH]2)c1,56.3
16,Cc1ccc(N2CC[C@@H]3[C@@H]2CCN3C(=O)Cc2ccsc2)nn1,55.7
17,CCC(=O)N1CC[C@@H]2[C@H](CC1)N(Cc1cccc(C)n1)CCS2(=O)=O,2.4
18,O=C(NCCNc1ccc(C(F)(F)F)cn1)c1cc(Cl)ccc1F,37.3
19,COc1ccc(Cl)cc1C(=O)NCCNc1cnccn1,-21.8
20,CC(NC(=O)NCC(F)(F)F)c1nncn1C (stereo not given),11.5
21,CCCn1nc(C)c(CNS(=O)(=O)NCc2ccccc2)c1C,-8.66
22,Cc1ccc(NC(=O)NCC(c2cnn(C)c2)N(C)C)c(C)c1 (stereo not given),57.7

row,SMILES,INHIBITION [%]
1,Cc1cccc(NC2CCc3c2[nH]c(=O)n(C2CCCCC2)c3=O)c1C (stereo not given),84
2,Cc1cc(-c2cnc(C)nc2CN(C)C(=O)c2ccccn2)on1,18.3
3,CC(C)OCCSCCn1nc2ccccn2c1=O,1.41
4,CN(C)c1ncc(CNC(=O)Nc2ccccc2C(F)(F)F)n1C,36.9
5,CCCc1nccn1-c1ccc(C(C)O)cc1 (stereo not given),-20.6
6,O=C(c1ccc(F)cc1Cl)N1CCC(Nc2cccnn2)CC1,41.4
7,Clc1snnc1CN1CCCC(Cn2cncn2)C1 (stereo not given),62.1
8,CC(C)NC(=O)c1sccc1N(C)S(=O)(=O)c1ccc(Cl)cc1,0
9,CN(Cc1ccccn1)C1CC2(CCN(Cc3cccnc3)CC2)C1,33
10,CNC(=O)CCS(=O)(=O)Cc1coc(-c2ccc(F)cc2)n1,7.43
11,CCN1CCN(C)C(=O)C12CCN(Cc1csc(C)n1)CC2,-1.28
12,CC(SCC(=O)N(C)CC(=O)NC1CC1)c1ccc(F)c(F)c1 (stereo not given),-18.9
13,CNC(=O)CN(C)c1nc(-c2ccc(C(N)=O)cc2)nc2c1CCNC2,10.3
14,CC(C)NC(=O)CC1COC2(CCN(Cc3cccnc3)CC2)C1 (stereo not given),13.7
15,Cc1cc(C)cc(C(=O)N2CCCC3(CCCC(=O)N3C)C2)c1 (stereo not given),-15.9
16,CCCC(=O)NC(C(=O)OC)c1cc(F)ccc1F (stereo not given),-14
17,CCc1nccn1CCNC1CCN(c2nc3ccc(Cl)cc3s2)CC1,78.1
18,CCN(c1ccc(C(=O)N2CCCCC2)cc1)S(=O)(=O)CC,40.3
19,COC[C@]1(O)CCN(Cc2ccc(N(C)C)nc2)CC1(C)C,22.6
20,Cc1occc1C(=O)Nc1ccnc(OC2CCOC2)c1 (stereo not given),7.84
21,c1ccc(NC[C@@H]2CCC[C@@H]3CN(Cc4nccs4)C[C@@H]32)nc1,51.2
22,Cc1cccc(-c2nc(CN3CCc4cncnc4C3)no2)c1,-12.2

row,SMILES,INHIBITION [%]
1,CN(C)c1nc(N)nc(CN2CCCC2c2cccs2)n1 (stereo not given),70
2,O=C(CC1CCCC1)N[C@H]1CN(Cc2c[nH]cn2)C[C@@H]1C1CC1,45.2
3,O=S(=O)(Cc1ccc(F)cc1F)NCCOc1cccnc1,46.1
4,O=C(c1cc[nH]n1)N1CCc2onc(COc3cccnc3)c2C1,67.2
5,CS(=O)(=O)N1CCOCC12CCN(Cc1ccoc1)CC2,34.5
6,COCCN(C)C[C@@H]1CN(C(=O)c2sc3ccccc3c2C)C[C@@H]1CO,17.6
7,Cc1ncoc1C(=O)N1C[C@H]2CCC[C@@]2(COCC2CCOCC2)C1,44.4
8,CCn1cc(-c2cc(C(F)F)nc3sc(C(N)=O)c(N)c23)c(C)n1,-35.4
9,CN1CC(=O)N(c2cccc(F)c2)CC12CCN(Cc1ccsc1)C2 (stereo not given),23.6
10,O=C1CCC2(CCOC2)CN1Cc1ccc2nsnc2c1 (stereo not given),16.8
11,c1nc(N2CCCC(Cn3cncn3)C2)c2ccsc2n1 (stereo not given),-17.3
12,Cc1cccnc1NC(=O)c1ccc(F)c(S(=O)(=O)NC2CC2)c1,20.9
13,CCOC(=O)C1CCN(C(=O)CN2CCCC2c2ccsc2)CC1 (stereo not given),54.6
14,COc1cccc(-c2noc(C3CCN(CC(N)=O)C3)n2)c1 (stereo not given),41.2
15,COC(=O)CCN(C)C(=O)c1csc(Cc2ccccc2F)n1,91.3
16,CCOCCNC(=O)c1ccc(OC)cc1I,14.4
17,CN(C)C(=O)CNC(=O)CCn1ncc2c(Cl)cccc21,-15.8
18,COCCCNC(=O)c1cn(C(C)C)cc2c(=O)[nH]nc1-2,14.9
19,CNC(=O)[C@@H]1C[C@@H](NC(=O)c2cn(C)nc2C)CN1Cc1sccc1C,25.8
20,CN(C)Cc1cn2c(n1)CN(C(=O)Cc1ccsc1)CC2,-15.6
21,Cc1c(NC(=O)c2noc3c2CCCC3)cnn1C,10
22,CCCS(=O)(=O)N1CCN(c2cc(-n3nc(C)cc3C)nc(C)n2)CC1,0.139

row,SMILES,INHIBITION [%]
1,Cn1ccnc1CNC(=O)c1cnc(C2CCNCC2)cn1,33
2,COc1ccc(Oc2ncccc2C(N)=O)cc1CN1CCCC1,51.2
3,Cc1cc2n(n1)[C@@H](C(F)(F)F)C[C@@H](C1CCN(C(=O)C(C)C)CC1)N2,-26.2
4,O=C(Cc1ccc(F)c(Br)c1)NC1CCN(CC(F)F)CC1,-60.4
5,COc1ccccc1C(C)(C)NC(=O)c1ccc(F)c(NC(C)=O)c1,-47
6,CCNc1ncc(C(=O)NCc2csc(-c3ncccn3)n2)cn1,62.2
7,N#Cc1cc(NC(=O)c2ccncc2)ccc1N1CCC(O)CC1,62.3
8,Cc1cc(NC(=O)C(C)N2CCN(c3ccc(C#N)cc3F)CC2)no1 (stereo not given),55
9,CCN(CC)C(=O)Nc1ccc(C(=O)N(C)C)c(C)c1,19.7
10,Cc1ccc(C(=O)Nc2nc(C)no2)cc1,23.7
11,CCN(CC)S(=O)(=O)CC(=O)N1CCc2ccc(C)cc21,57.5
12,O=C(N1CCCC1)N1CC[C@H]2OCC[C@@]2(COc2ncccc2F)C1,4.1
13,Cn1ccc(CN2CCC3(CCCN3CC3CC3)CC2)n1,17.7
14,Cc1cc(C2CCCN(CCS(=O)(=O)c3ccccc3)C2)n[nH]1 (stereo not given),-9.76
15,CSc1nnc(CNC(=O)Nc2ccccc2Br)n1C,19.8
16,Cc1nc(CN2CCc3ncnc(-c4ccccc4)c3CC2)cs1,6.6
17,CCC[C@H]1CN(C(=O)c2cc(-c3cccs3)n(C)n2)C[C@@H]1N,29.7
18,O=C(CCc1ccc(Br)cc1)NCCc1nnc[nH]1,-7.12
19,CCN1CCCC(C)(C(=O)NCc2nnnn2-c2ccccc2)C1 (stereo not given),-1.7
20,Cc1[nH]c2ccccc2c1CCNc1ncnc2c1CCNCC2,72.1
21,Cc1cc(N2CCOC(c3ccc(C(N)=O)cn3)C2)ncn1 (stereo not given),36.9
22,CNc1cc(CCNC(=O)C2CCCC2)nc(-c2ccccn2)n1,-9.34

row,SMILES,INHIBITION [%]
1,CCOc1ccnc(N2CCN(C(=O)c3ccncc3)CC2)n1,34.7
2,COc1ccccc1C(=O)N(C)Cc1nnc2ccccn12,-81.1
3,COc1ccc(C2OC(COc3ccccc3Br)=NN2C(C)=O)cc1 (stereo not given),-52.1
4,COCC(=O)NC1CC2(CCN(CCO)CC2)c2ccccc21 (stereo not given),33.1
5,Nc1cc(-c2cc(C(=O)O)ccc2Cl)c2cc[nH]c2n1,15.2
6,Cc1nnc2ccc(N3CCN(CCc4ccccn4)CC3)nn12,-57.4
7,NC(=O)c1ccc(CNC(=O)Nc2cn[nH]c2)cc1,72.9
8,COc1cccc2c(=O)n(Cc3cccnc3)cnc12,-20
9,Cc1noc(C)c1-c1cccc(CC2CCN(C(=O)c3cc[nH]n3)C2)n1 (stereo not given),46.1
10,CN(Cc1ccccc1)CC1(O)CCCN(CCC2CCCCC2)C1=O (stereo not given),63.7
11,O=C(c1ccc[nH]1)N1Cc2nccn2CC(COc2cccnc2)C1 (stereo not given),3.58
12,CC(=O)NCc1ccc(C(=O)N2CCCC2c2c(C)nn(C)c2C)o1 (stereo not given),-55.4
13,CC(C)c1cc(C(=O)N2CCC3(CC2)c2ccccc2[C@@H](N)[C@@H]3O)cs1,41.1
14,CN(CCNC(=O)c1cccnc1)S(C)(=O)=O,30.9
15,COc1ccc(CN2C[C@@H]3OCCN(CCN(C)C)[C@@H]3C2)cc1,26.4
16,CCS(=O)(=O)N1C[C@H]2CC[C@](O)(c3ccc(C)cc3)[C@H]2C1,-2.11
17,CC(C(=O)NCc1cn2cc(Br)ccc2n1)S(C)(=O)=O (stereo not given),40.6
18,Cc1ncsc1COC(=O)c1cccc2c1OCCO2,77.9
19,CCn1nc(C)c2c1cnn2CC(=O)NC(C)c1cccc(OC)c1 (stereo not given),49.9
20,CC(C)c1ccc(N2CCc3onc(-c4ccc(F)c(F)c4)c3C2)nn1,40.3
21,Cc1cc(-c2cc(N)c(=O)n(CC(=O)N3CCCC(C)C3)n2)c(C)o1 (stereo not given),22.35
22,Cc1nc(-c2ccccc2)sc1CSC(C)C(N)=O (stereo not given),-48.3
